Test results as given in publication PMC7862700, “An all-to-all approach to the identification of sequence-specific readers for epigenetic DNA modifications on cytosine”.

Columns and labels:
Assay in all cases: DAPPL (digital affinity profiling via proximity ligation, sequencing); 10 mM Tris-HCl pH 7.5, 50 mM NaCl, 1 mM DTT, 4% glycerol, room temperature, 30 min; GST-TFs on glutathione beads, 16-mer random dsDNA library, 0.1% formaldehyde crosslink after washing; high values mean tight binding
FEV = target: T1, FEV (Homo sapiens, UniProt Q99581 1-238); settings: protein: recombinant; tags: N-terminal GST; dsDNA, one strand shown
T1 sequence: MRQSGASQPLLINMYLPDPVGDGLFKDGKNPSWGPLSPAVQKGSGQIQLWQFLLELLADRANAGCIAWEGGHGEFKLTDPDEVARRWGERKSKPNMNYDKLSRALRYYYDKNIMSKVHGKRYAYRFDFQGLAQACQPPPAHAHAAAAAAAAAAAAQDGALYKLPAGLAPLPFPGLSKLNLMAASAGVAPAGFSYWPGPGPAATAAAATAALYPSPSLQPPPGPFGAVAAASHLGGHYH
Procedure, shortened: (§1)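 Human transcription factors fused to GST were expressed in yeast, captured on glutathione beads, given DNA barcodes and pooled with a GST-only negative control. Pools were incubated with 200 nmole of a 16-mer random double-stranded DNA library in Tris/NaCl/DTT/glycerol buffer at room temperature for 30 min. They were then washed, crosslinked with 0.1% formaldehyde, proximity-ligated (BsaI/T4 ligase, 1 h, 37 °C), PCR-amplified and sequenced on an Illumina NextSeq500. Binding signal is each 6-mer's read frequency for a factor divided by its frequency for the GST control.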

ETV5 = ETV5 (Homo sapiens, UniProt P41161 1-510); settings: protein: recombinant; tags: N-terminal GST; dsDNA, one strand shown
Chain of ETV5 (P41161 whole entry): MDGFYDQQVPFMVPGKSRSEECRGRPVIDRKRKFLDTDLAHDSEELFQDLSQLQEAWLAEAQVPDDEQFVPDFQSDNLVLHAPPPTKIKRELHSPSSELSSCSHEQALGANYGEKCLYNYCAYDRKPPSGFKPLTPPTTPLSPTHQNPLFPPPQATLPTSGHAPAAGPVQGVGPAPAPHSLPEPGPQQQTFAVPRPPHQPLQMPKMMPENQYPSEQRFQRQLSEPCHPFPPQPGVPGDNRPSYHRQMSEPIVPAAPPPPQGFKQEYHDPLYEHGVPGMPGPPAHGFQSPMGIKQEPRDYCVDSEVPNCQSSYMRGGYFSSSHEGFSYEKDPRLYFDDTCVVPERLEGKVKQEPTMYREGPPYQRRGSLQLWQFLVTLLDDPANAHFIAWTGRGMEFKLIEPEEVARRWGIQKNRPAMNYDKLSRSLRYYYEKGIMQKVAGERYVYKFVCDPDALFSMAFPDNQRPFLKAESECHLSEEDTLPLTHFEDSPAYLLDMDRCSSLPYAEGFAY
Procedure, shortened: as §1

HSF1 = HSF1 (Homo sapiens, UniProt Q00613 1-529); settings: protein: recombinant; tags: N-terminal GST; chain copies: 3; dsDNA, one strand shown
Chain of HSF1 (Q00613 whole entry): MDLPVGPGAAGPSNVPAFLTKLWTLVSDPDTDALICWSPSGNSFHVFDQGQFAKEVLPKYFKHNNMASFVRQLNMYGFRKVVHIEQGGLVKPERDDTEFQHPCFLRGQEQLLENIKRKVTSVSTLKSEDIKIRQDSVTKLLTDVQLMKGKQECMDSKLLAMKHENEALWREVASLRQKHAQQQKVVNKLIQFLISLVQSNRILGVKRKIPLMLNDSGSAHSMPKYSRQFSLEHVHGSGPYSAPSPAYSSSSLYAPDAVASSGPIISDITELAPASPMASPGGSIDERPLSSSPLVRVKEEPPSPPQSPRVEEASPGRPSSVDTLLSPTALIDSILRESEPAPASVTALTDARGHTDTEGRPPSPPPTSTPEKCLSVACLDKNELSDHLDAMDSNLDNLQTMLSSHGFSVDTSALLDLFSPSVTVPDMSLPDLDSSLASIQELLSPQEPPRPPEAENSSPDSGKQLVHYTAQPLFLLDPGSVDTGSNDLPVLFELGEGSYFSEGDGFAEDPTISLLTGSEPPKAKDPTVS
Procedure, shortened: as §1

SPIC = target: T2, SPIC (Homo sapiens, UniProt Q8N5J4 1-248); settings: protein: recombinant; tags: N-terminal GST; dsDNA, one strand shown
T2 sequence: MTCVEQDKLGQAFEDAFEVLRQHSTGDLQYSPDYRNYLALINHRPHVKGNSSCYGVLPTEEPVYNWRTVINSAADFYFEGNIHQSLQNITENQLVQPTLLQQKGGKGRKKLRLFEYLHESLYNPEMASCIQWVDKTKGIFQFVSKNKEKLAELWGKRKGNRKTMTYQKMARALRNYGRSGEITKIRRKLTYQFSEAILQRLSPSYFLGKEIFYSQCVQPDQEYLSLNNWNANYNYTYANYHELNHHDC
Procedure, shortened: as §1

ELF4 = ELF4 (Homo sapiens, UniProt Q99607 1-663); settings: protein: recombinant; tags: N-terminal GST; dsDNA, one strand shown
Chain of ELF4 (Q99607 whole entry): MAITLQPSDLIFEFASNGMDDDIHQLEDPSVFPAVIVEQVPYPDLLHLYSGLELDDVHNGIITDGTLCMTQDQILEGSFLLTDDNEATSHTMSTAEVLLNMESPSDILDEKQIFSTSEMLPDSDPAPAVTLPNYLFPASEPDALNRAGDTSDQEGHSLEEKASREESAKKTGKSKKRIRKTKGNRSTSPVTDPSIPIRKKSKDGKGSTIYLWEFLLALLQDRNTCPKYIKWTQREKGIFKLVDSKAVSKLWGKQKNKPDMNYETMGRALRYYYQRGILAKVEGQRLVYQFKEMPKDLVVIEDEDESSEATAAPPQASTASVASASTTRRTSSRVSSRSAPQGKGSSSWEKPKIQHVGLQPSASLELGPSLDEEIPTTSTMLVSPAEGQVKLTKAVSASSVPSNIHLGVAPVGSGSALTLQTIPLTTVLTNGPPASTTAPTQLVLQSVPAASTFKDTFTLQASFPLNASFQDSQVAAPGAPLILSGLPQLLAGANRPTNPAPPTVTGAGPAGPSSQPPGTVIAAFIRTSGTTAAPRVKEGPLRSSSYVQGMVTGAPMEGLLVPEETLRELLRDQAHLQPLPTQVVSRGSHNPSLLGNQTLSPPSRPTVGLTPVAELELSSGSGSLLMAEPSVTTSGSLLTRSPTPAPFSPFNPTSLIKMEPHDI
Procedure, shortened: as §1

ELK4 = target: T3, ELK4 (Homo sapiens, UniProt P28324-2 1-405); settings: protein: recombinant; tags: N-terminal GST; dsDNA, one strand shown
T3 sequence: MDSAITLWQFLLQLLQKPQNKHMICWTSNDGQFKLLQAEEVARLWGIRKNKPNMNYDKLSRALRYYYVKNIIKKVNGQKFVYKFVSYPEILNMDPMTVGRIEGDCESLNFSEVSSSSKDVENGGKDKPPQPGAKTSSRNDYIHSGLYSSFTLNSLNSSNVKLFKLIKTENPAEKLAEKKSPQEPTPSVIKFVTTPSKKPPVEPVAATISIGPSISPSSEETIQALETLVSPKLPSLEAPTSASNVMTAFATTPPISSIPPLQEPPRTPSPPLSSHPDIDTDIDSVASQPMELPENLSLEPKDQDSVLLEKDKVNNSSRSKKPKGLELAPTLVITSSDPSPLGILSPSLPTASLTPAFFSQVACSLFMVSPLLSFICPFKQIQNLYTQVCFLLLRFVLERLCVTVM
Procedure, shortened: as §1

ETV2 = target: T4, ETV2 (Homo sapiens, UniProt O00321 1-342); settings: protein: recombinant; tags: N-terminal GST; dsDNA, one strand shown
T4 sequence: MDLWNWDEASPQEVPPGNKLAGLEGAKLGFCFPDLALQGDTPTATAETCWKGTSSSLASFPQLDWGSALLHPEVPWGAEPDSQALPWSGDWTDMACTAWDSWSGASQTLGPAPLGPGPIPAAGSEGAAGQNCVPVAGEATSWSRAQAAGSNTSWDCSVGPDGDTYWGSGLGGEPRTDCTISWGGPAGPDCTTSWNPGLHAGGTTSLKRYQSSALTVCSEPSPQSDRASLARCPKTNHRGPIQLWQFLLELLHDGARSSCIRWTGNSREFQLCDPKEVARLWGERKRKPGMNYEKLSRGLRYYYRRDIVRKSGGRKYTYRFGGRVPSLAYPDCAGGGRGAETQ
Procedure, shortened: as §1

ELF3 = target: T5, ELF3 (Homo sapiens, UniProt P78545 1-371); settings: protein: recombinant; tags: N-terminal GST; dsDNA, one strand shown
T5 sequence: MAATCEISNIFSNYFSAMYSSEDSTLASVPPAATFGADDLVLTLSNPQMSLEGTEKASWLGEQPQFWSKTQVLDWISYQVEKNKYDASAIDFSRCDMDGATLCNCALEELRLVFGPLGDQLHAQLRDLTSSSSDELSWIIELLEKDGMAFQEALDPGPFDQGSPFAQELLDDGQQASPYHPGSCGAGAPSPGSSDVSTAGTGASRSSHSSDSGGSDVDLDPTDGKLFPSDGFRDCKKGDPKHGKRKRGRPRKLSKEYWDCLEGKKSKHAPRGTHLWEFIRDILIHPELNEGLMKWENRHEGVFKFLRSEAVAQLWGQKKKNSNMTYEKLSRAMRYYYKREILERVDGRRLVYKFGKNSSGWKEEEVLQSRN
Procedure, shortened: as §1

CRX = CRX (Homo sapiens, UniProt O43186 1-299); settings: protein: recombinant; tags: N-terminal GST; dsDNA, one strand shown
Chain of CRX (O43186 whole entry): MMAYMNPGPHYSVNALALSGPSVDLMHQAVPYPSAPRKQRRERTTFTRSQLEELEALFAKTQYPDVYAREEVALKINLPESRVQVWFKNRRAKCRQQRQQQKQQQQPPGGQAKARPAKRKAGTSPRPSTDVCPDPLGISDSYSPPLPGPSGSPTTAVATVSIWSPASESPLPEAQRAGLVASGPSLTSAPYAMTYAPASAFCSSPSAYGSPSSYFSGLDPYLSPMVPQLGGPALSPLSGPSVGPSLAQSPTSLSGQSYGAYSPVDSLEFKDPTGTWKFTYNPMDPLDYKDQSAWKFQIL
Procedure, shortened: as §1

ETV1 = ETV1 (Homo sapiens, UniProt P50549 1-477); settings: protein: recombinant; tags: N-terminal GST; dsDNA, one strand shown
Chain of ETV1 (P50549 whole entry): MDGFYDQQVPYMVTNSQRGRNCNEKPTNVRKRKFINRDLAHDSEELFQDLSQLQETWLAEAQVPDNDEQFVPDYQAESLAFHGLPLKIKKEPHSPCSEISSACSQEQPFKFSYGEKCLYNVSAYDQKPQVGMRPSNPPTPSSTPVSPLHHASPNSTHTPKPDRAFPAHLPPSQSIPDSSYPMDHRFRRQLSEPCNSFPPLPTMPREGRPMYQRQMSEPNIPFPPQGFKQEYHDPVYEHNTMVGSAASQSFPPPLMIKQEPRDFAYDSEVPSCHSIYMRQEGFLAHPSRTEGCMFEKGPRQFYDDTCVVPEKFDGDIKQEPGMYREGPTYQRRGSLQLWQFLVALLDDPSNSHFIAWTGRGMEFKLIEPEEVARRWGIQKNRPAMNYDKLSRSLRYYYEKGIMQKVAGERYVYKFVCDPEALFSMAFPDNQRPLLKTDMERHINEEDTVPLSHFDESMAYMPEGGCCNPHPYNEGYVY
Procedure, shortened: as §1

ERF = target: T6, ERF (Homo sapiens, UniProt P50548 1-548); settings: protein: recombinant; tags: N-terminal GST; dsDNA, one strand shown
T6 sequence: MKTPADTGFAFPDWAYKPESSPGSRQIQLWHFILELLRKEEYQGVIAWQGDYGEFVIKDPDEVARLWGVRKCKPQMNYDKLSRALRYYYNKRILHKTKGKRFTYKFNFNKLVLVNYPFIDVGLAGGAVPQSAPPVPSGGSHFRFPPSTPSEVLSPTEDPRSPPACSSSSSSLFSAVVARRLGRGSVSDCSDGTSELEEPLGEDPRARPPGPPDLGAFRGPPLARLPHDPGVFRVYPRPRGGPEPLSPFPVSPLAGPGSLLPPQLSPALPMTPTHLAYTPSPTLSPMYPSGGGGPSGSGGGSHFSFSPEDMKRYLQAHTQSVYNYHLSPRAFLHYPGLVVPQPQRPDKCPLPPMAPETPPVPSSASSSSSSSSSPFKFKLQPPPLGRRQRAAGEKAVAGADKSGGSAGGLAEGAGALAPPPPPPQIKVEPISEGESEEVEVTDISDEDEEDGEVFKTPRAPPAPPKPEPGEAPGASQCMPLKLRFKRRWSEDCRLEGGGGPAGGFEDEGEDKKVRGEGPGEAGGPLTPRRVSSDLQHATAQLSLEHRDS
Procedure, shortened: as §1

ETV3L = target: T7, ETV3L (Homo sapiens, UniProt Q6ZN32 1-361); settings: protein: recombinant; tags: N-terminal GST; dsDNA, one strand shown
T7 sequence: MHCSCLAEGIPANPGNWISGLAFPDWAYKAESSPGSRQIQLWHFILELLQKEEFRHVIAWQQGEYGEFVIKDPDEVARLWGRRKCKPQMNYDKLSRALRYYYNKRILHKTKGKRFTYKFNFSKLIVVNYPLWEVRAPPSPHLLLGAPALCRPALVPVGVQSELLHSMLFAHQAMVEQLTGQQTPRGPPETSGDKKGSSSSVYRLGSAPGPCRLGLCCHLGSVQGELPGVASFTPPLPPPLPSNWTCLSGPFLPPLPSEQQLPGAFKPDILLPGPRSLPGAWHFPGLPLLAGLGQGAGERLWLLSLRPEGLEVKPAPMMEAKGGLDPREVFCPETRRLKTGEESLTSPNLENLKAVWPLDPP
Procedure, shortened: as §1

ETS2 = target: T8, ETS2 (Homo sapiens, UniProt P15036 1-469); settings: protein: recombinant; tags: N-terminal GST; dsDNA, one strand shown
T8 sequence: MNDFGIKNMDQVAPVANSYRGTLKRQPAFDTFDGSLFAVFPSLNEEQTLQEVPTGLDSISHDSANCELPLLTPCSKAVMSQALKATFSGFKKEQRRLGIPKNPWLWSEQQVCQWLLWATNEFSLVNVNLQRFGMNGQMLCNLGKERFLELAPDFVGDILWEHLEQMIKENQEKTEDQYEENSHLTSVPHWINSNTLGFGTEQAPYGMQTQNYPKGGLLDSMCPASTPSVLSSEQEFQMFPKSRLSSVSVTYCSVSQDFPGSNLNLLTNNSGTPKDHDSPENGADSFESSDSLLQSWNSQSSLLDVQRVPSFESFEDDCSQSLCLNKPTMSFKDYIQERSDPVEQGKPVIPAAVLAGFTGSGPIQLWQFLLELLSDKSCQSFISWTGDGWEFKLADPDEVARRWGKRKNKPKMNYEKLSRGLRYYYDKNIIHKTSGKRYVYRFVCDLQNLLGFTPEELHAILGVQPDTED
Procedure, shortened: as §1

SPDEF = target: T9, SPDEF (Homo sapiens, UniProt O95238 1-335); settings: protein: recombinant; tags: N-terminal GST; dsDNA, one strand shown
T9 sequence: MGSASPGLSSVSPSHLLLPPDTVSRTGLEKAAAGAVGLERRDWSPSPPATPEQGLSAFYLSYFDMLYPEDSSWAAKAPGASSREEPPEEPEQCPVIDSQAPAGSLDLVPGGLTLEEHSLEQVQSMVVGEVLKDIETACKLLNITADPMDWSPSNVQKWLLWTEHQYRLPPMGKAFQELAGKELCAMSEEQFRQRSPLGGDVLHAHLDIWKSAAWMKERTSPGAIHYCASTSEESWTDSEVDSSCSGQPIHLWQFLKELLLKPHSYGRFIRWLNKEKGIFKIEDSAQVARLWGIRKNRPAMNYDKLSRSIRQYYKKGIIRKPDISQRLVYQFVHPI
Procedure, shortened: as §1

ETV7 = target: T10, ETV7 (Homo sapiens, UniProt Q9Y603 1-341); settings: protein: recombinant; tags: N-terminal GST; dsDNA, one strand shown
T10 sequence: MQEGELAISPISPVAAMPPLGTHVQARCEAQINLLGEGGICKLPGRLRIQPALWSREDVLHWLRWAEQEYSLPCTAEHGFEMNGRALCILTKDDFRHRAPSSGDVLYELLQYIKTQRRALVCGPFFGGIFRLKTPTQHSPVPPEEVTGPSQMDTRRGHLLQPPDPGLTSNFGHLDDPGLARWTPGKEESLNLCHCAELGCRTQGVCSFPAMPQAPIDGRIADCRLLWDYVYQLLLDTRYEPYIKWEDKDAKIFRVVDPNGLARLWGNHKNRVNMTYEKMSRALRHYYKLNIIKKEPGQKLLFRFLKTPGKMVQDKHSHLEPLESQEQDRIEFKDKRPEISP
Procedure, shortened: as §1

ELF5 = target: T11, ELF5 (Homo sapiens, UniProt Q9UKW6-2 1-255); settings: protein: recombinant; tags: N-terminal GST; dsDNA, one strand shown
T11 sequence: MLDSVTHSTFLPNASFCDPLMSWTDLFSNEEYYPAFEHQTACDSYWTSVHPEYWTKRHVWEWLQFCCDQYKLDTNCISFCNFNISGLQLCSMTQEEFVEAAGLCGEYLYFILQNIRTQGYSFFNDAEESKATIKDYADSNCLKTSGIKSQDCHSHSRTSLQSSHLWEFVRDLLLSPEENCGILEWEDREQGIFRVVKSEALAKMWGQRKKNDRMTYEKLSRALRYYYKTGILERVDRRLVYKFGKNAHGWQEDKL
Procedure, shortened: as §1

ETV3 = target: T12, ETV3 (Homo sapiens, UniProt P41162-2 1-143); settings: protein: recombinant; tags: N-terminal GST; dsDNA, one strand shown
T12 sequence: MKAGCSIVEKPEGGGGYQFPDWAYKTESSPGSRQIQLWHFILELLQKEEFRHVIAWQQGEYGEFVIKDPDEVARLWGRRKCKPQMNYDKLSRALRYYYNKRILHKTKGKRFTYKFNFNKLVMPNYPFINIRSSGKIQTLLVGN
Procedure, shortened: as §1

ETV6 = ETV6 (Homo sapiens, UniProt P41212 1-452); settings: protein: recombinant; tags: N-terminal GST; dsDNA, one strand shown
Chain of ETV6 (P41212 whole entry): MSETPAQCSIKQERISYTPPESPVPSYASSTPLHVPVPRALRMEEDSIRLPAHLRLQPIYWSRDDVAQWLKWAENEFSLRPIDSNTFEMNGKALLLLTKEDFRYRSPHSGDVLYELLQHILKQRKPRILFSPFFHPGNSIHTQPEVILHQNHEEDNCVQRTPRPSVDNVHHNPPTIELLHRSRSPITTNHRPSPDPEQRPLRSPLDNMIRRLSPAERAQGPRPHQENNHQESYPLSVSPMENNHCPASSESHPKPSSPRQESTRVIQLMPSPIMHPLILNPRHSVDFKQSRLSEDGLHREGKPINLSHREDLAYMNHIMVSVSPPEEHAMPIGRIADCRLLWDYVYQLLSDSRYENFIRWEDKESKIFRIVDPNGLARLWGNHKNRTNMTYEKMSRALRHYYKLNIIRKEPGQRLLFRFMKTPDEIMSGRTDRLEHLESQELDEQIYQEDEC
Procedure, shortened: as §1

TTGTTT
binding signal (FEV): 1.45 fold enrichment (6-mer frequency, TF over GST control)
binding signal (ETV5): 1.53 fold enrichment (6-mer frequency, TF over GST control)
binding signal (HSF1): 1.24 fold enrichment (6-mer frequency, TF over GST control)
binding signal (SPIC): 1.08 fold enrichment (6-mer frequency, TF over GST control)
binding signal (ELF4): 1.44 fold enrichment (6-mer frequency, TF over GST control)
binding signal (ELK4): 1.61 fold enrichment (6-mer frequency, TF over GST control)
binding signal (ETV2): 1.32 fold enrichment (6-mer frequency, TF over GST control)
binding signal (ELF3): 1.61 fold enrichment (6-mer frequency, TF over GST control)
binding signal (CRX): 1.45 fold enrichment (6-mer frequency, TF over GST control)
binding signal (ETV1): 1.38 fold enrichment (6-mer frequency, TF over GST control)
binding signal (ERF): 1.45 fold enrichment (6-mer frequency, TF over GST control)
binding signal (ETV3L): 1.46 fold enrichment (6-mer frequency, TF over GST control)
binding signal (ETS2): 1.39 fold enrichment (6-mer frequency, TF over GST control)
binding signal (SPDEF): 1.32 fold enrichment (6-mer frequency, TF over GST control)
binding signal (ETV7): 1.6 fold enrichment (6-mer frequency, TF over GST control)
binding signal (ELF5): 1.37 fold enrichment (6-mer frequency, TF over GST control)
binding signal (ETV3): 1.5 fold enrichment (6-mer frequency, TF over GST control)
binding signal (ETV6): 1.53 fold enrichment (6-mer frequency, TF over GST control)
